Read-out in assay [1]: Human Leukocyte Antigen - DR isotype (HLADR), HLA-DRA (gene 3122)
The assay is described as follows: BSK_BE3C_HLADR: BioMAP Diversity Plus: BE3C Assay for Human Leukocyte Antigen - DR isotype (HLADR) Biomarker Activity (AID 2283032). The conditions noted are these: primary human bronchial epithelial cells; actives raise or lower the signal. In a few lines: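 ELISA read-out of HLA-DR on human lung bronchial epithelial primary cells, measured 24 h post-dosing. Both increases and decreases were scored relative to DMSO vehicle.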

Read-out in assay [2]: Vascular cell adhesion molecule 1 (VCAM1), VCAM1 (gene 7412)
The assay is described as follows: BSK_4H_VCAM1: BioMAP Diversity Plus: 4H Assay for Vascular cell adhesion molecule 1 (VCAM1) Biomarker Activity (AID 2283033).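 On outcome: cell-surface VCAM-1 protein measured by ELISA.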 To be noted: primary human endothelial cells (HUVEC); actives raise or lower the signal. In a few lines:
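ELISA read-out of VCAM-1 on human umbilical vein endothelium 24 hours after chemical dosing; gain or loss of signal was fitted relative to DMSO, with sulforhodamine B staining of parallel cultures flagging overt cytotoxicity.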

Read-out in assay [3]: Interferon-gamma inducible Protein 10 (IP10), CXCL10 (gene 3627)
The assay is described as follows: BSK_BE3C_IP10: BioMAP Diversity Plus: BE3C Assay for Interferon-gamma inducible Protein 10 (IP10) Biomarker Activity (AID 2283034). To be noted: primary human bronchial epithelial cells; actives raise or lower the signal. In a few lines: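 Chemical is dosed onto human lung bronchial epithelial primary cells, cultures are incubated 24 h, and IP-10 is then quantified by ELISA. Gain or loss of signal is fitted in both directions relative to DMSO.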

Read-out in assay [4]: Monokine induced gamma interferon (MIG), CXCL9 (gene 4283)
As to the kind of experiment: BSK_BE3C_MIG: BioMAP Diversity Plus: BE3C Assay for Monokine induced gamma interferon (MIG) Biomarker Activity (AID 2283035). The conditions noted are these: primary human bronchial epithelial cells; actives raise or lower the signal. In a few lines: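 ELISA read-out of MIG in human lung bronchial epithelial primary cultures, 24 h post-dosing. Bidirectional curve fit vs DMSO baseline.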

Read-out in assay [5]: Transforming growth factor beta 1 (TGFb1), TGFB1 (gene 7040)
As to the kind of experiment: BSK_BE3C_TGFb1: BioMAP Diversity Plus: BE3C Assay for Transforming growth factor beta 1 (TGFb1) Biomarker Activity (AID 2283036;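 on outcome: TGF-b1 protein level measured by ELISA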). The conditions noted are these: primary human bronchial epithelial cells; actives raise or lower the signal. In a few lines:
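Primary human lung bronchial epithelial cells; compound exposure 24 h; TGF-b1 by ELISA; bidirectional fit, DMSO baseline. Parallel SRB total-protein staining for cytotoxicity.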

Read-out in assay [6]: Plasminogen activator inhibitor-1 (PAI1), SERPINE1 (gene 5054)
As to the kind of experiment: BSK_BE3C_PAI1: BioMAP Diversity Plus: BE3C Assay for Plasminogen activator inhibitor-1 (PAI1) Biomarker Activity (AID 2283037). To be noted: primary human bronchial epithelial cells; actives raise or lower the signal. In a few lines:
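Primary human lung bronchial epithelial cells; chemical dosing; 24 h; PAI-1 measured by ELISA; bidirectional fit referenced to DMSO as negative control.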

Read-out in assay [7]: Urokinase-type plasminogen activator receptor (uPAR), PLAUR (gene 5329)
The assay is described as follows: BSK_BE3C_uPAR: BioMAP Diversity Plus: BE3C Assay for Urokinase-type plasminogen activator receptor (uPAR) Biomarker Activity (AID 2283039).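 On outcome: uPAR protein level measured by ELISA on the cells; cells exposed to compound for one day before measurement.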 To be noted: primary human bronchial epithelial cells; actives raise or lower the signal. In a few lines: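 Human bronchial epithelial primary cells; chemical exposure 24 h; uPAR by ELISA; bidirectional fit vs DMSO control.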

Read-out in assay [8]: Interleukin-6 (IL6), IL6 (gene 3569)
As to the kind of experiment: BSK_CASM3C_IL6: BioMAP Diversity Plus: CASM3C Assay for Interleukin-6 (IL6) Biomarker Activity for (AID 2283040). The conditions noted are these: primary human coronary artery smooth muscle cells; actives raise or lower the signal.

Read-out in assay [9]: Tissue plasminogen activator (tPA), PLAT (gene 5327)
The assay is described as follows: BSK_BE3C_tPA: BioMAP Diversity Plus: BE3C Assay for Tissue plasminogen activator (tPA) Biomarker Activity (AID 2283041).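 On outcome: tPA level quantified by ELISA one day after compound addition.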 To be noted: primary human bronchial epithelial cells; actives raise or lower the signal. In a few lines:
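Primary human lung bronchial epithelial cultures receive test chemical; after 24 h, tPA is quantified by ELISA, and gain or loss of signal is fitted bidirectionally relative to DMSO baseline.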

Read-out in assay [10]: urokinase plasminogen activator (uPA), PLAU (gene 5328)
As to the kind of experiment: BSK_BE3C_uPA: BioMAP Diversity Plus: BE3C Assay for urokinase plasminogen activator (uPA) Biomarker Activity (AID 2283038).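 Further: uPA protein level quantified by ELISA in cell cultures; uPA read one day after compound addition.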 To be noted: primary human bronchial epithelial cells; actives raise or lower the signal. In a few lines: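 Primary human bronchial epithelial cells, uPA measured by ELISA 24 h after dosing. Bidirectional change relative to DMSO; cytotoxicity checked in parallel cultures by sulforhodamine B total-protein staining.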

A structure can be active in one record and inactive in another. Calls of active or inactive are those of the source. How the source made its calls: active means hit-call score of the fitted dose curve at least 0.9, where 1 is the maximum; inactive means score below 0.9.

Regarding `Cc1oc(-c2ccccc2)nc1CCOc1ccc(C[C@H](Nc2ccccc2C(=O)c2ccccc2)C(=O)O)cc1`, the AC50 in assay [1] was 3.01 µM (active); in [2] it was 33.5 µM (active); in assay [3] it was 2.55 µM (active); in assay [4], 4.79 µM (active); in [5], 5.06 µM (active); in assay [6], 5.29 µM (active). Besides, the AC50 in assay [7] was 3.63 µM (active); in assay [8] it was 29.9 µM (active). Besides, in [9], the outcome was inactive.

With `CCCCCCC(=O)O`, the outcome in assay [1], in [2], in assay [3], in [4], in [5] and in assay [6] was inactive. The outcome in assay [7], in [8] and in assay [9] was inactive.

For the compound `Oc1cc2ccccc2c2ccccc12`, the AC50 in [1] was 13.8 µM (active); in [2], 8.16 µM (active); in assay [3], 13 µM (active); in assay [5], 13.9 µM (active); in assay [6], 24.9 µM (active); in assay [7] it was 27.6 µM (active). The AC50 was 8.56 µM (active) in assay [8] and 14.7 µM (active) in assay [9].

As to `c1ccc2c(c1)Cc1ccccc1-2`, the outcome in [1], in assay [2], in assay [3], in assay [5], in [6] and in assay [8] was inactive. In [9], the result was inactive.

Regarding `CCCCOCCO`, the outcome in [1], in assay [2], in assay [3], in assay [5], in assay [6] and in assay [7] was inactive. Moreover, the result in assay [8] and in assay [9] was inactive.

In the case of `CCCOc1sc(C(=O)N2CCC(c3cc(CN)ccc3F)CC2)c(C)c1Br`, the AC50 was 7.9 µM (active) in assay [1]; 8.01 µM (active) in assay [2]; 9.51 µM (active) in assay [3]; 6.71 µM (active) in assay [5]; 9.91 µM (active) in assay [6]; 7.36 µM (active) in assay [7]. Also, the values for the AC50 in assay [8] and in [9] were 27.4 µM (active) and 5.19 µM (active), respectively.

As for `CN1CCN(c2ccccc2/C=C2\SCCN(c3ccc(Cl)c(Cl)c3)C2=O)CC1`, the AC50 in assay [1] was 25.7 µM (active); in assay [3], 30.4 µM (active); in [5] it was 29.3 µM (active); in [6], 33.3 µM (active); in assay [9] it was 25.7 µM (active). The outcome in assay [2] and in assay [8] was inactive.

Consider `CC(C)(C)c1ccc(O)c(C(C)(C)C)c1`, for which the half-maximal activity concentration (AC50) in [1] was 28.1 µM (active); in [2], 9.93 µM (active); in [3], 31.7 µM (active); in assay [5] it was 27.8 µM (active); in assay [6] it was 31.6 µM (active); in assay [7], 36.3 µM (active). The half-maximal activity concentration (AC50) is 13.6 µM (active) in assay [8] and 27.5 µM (active) in [9].

With `COc1ccc([N+](=O)[O-])cc1N`, the result in [1], in [3], in [5], in assay [6], in assay [10] and in [7] was inactive. Further, the outcome in assay [8] and in [9] was inactive.

`c1ccc2c(c1)ccc1ccccc12`: the outcome in [1], in [2], in assay [3], in assay [5], in [6] and in [7] was inactive. In addition, the outcome in [8] and in [9] was inactive.

With `O=[N+]([O-])c1ccc(O)cc1`, the outcome in assay [1], in assay [2], in assay [3], in [5], in assay [6] and in [7] was inactive. Besides, the outcome in assay [8] and in assay [9] was inactive.

`CCN(CC)CCNc1ccc(CNC=O)c2sc3ccc(OC)cc3c(=O)c12`: the half-maximal activity concentration (AC50) in assay [1] was 11 µM (active); in [2], 30.7 µM (active); in [3], 14.3 µM (active); in assay [6], 1.61 µM (active); in [7], 12.9 µM (active); in assay [8], 20 µM (active). In addition, the outcome in [5] and in assay [9] was inactive.

With `OC1CCCCC1`, the result in assay [1], in [2], in assay [3], in [5], in assay [6] and in assay [7] was inactive. The outcome in [8] and in [9] was inactive.

For the compound `CCc1ccc(CCOc2ccc(CC3SC(=O)NC3=O)cc2)nc1` (centres undefined), the outcome in assay [1], in assay [2], in assay [3], in assay [5], in assay [6] and in assay [10] was inactive. Besides, the result in [7], in assay [8] and in [9] was inactive.

Regarding `CCC(C)(C)C1CCC(O)CC1` (centres undefined), the outcome in assay [1], in assay [2], in assay [3], in assay [5], in [6] and in assay [7] was inactive. Besides, the outcome in assay [8] and in assay [9] was inactive.

Turning to `C=C(C)C(=O)OCCC(F)(F)C(F)(F)C(F)(F)C(F)(F)C(F)(F)C(F)(F)F`, the result in assay [1], in [2], in assay [3], in assay [5], in [6] and in assay [7] was inactive. For the same compound, the result in assay [8] and in assay [9] was inactive. For the same compound, the AC50 is 20 µM (active) in assay [8] and 3.97 µM (active) in assay [9].

For `Nc1cccc2c(N)cccc12`, the outcome in assay [1], in [2], in assay [3], in [5], in [6] and in assay [7] was inactive. Moreover, the outcome in assay [8] and in assay [9] was inactive.
